Compound activity (PubChem)
This is a sample that favours compounds with a hit; in the whole collection about 3.4% have one here.
MITF inh: inhibitors of human MITF. hit rate 0.91% among 650,000. AID 1259374. AlphaScreen MITF homodimerization, bead proximity signal. O75030. inhibition, % at 2.6 µM; in the data active = inhibition above about 50%
TEAD-YAP inh: TEAD-YAP interaction inhibition; HEK-TIYL cells, TEAD-Gal4/YAP UAS-luciferase luminescence; inhibition, % at 9.12 µM; hit rate 1.4% among 640,000; AID 1259422; in the data active = inhibition above about 32%
GPR151 ag: activators of human GPR151 | Q8TDV0 | PathHunter beta-arrestin GPR151 cells, luminescence | activation, % at 11.2 µM | hit rate 1% among 650,000 | AID 1508602; in the data active = activation above about 4.9%
FBW7 act: activators of human E3 ligase FBW7; Q969H0; AlphaScreen FBW7–phospho-cyclin E peptide binding, activator screen; normalized activity (activation), % at 26.1 µM; hit rate 0.13% among 650,000; AID 1259310; in the data active = normalized activity above about 1.9%;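 also: purified mutant Fbw7 with reduced substrate affinity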
Target sequence (Q969H0 whole entry, looked up): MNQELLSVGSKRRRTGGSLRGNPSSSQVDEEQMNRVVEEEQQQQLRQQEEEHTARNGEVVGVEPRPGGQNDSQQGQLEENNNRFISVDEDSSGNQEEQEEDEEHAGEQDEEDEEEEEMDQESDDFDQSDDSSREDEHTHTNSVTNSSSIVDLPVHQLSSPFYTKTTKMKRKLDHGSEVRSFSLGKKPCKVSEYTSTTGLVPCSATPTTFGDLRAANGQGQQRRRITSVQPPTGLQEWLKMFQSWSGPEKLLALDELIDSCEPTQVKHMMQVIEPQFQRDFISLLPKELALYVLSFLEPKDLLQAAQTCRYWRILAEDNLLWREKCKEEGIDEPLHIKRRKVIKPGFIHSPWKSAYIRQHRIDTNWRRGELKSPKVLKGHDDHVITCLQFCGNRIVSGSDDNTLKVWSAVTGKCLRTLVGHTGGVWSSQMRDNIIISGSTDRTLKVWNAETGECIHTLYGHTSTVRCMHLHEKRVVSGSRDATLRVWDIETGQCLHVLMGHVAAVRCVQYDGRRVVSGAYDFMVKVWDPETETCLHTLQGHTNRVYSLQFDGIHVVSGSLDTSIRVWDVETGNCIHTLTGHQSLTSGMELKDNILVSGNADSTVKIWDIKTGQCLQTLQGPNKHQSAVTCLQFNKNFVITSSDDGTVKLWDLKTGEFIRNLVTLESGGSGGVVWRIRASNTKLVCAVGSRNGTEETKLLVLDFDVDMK
GPR151 confirm: confirmation of human GPR151 activators | shares compounds with GPR151 ag | GPR151 PathHunter beta-arrestin cells, luminescence, 90 min; % of EA-reagent control over plate median | activation, % at 11.2 µM | 6,700 tested, under 10 active | AID 1508609;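 active = mean percent activation across replicates above the confirmation screen cutoff of 4.91%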
GPR119 ag: GPR119 activation, counter-screen for GPR151 activators; shares compounds with GPR151 ag; GPR119 PathHunter beta-arrestin cells, luminescence, 90 min; 0 = compound-well median, 100 = enzyme-acceptor control; activation, % at 11.2 µM; hit rate 0.3% among 6,700;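 active = mean percent activation in the counterscreen above 29.09%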;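 also: counterscreen on off-target GPR119 to flag nonselective hits from the GPR151 activator screen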
Hits are given with their value.

What do the screens show for `COCCNCC(=O)Nc1nnc(C)s1`?
MITF inh: inactive; TEAD-YAP inh: inactive; GPR151 ag: inactive; FBW7 act: inactive

What do the screens show for `CCC(c1nnnn1C(C)(C)CC)N1CCN(Cc2ccccc2)CC1` (centres undefined)?
MITF inh: inactive; TEAD-YAP inh: inactive; GPR151 ag: 6.3; FBW7 act: inactive; GPR151 confirm: inactive; GPR119 ag: inactive

Results for Cc1cc(C(=O)COC(=O)c2ccc(O)cc2O)c(C)n1-c1ccc2c(c1)OCO2 ?
MITF inh: inactive; TEAD-YAP inh: inactive; GPR151 ag: 5.3; FBW7 act: inactive; GPR151 confirm: inactive; GPR119 ag: inactive

What do the screens show for `CCOC(=O)Nc1nnc(Cc2ccc(Cl)c(Cl)c2)s1`?
MITF inh: inactive; TEAD-YAP inh: inactive; GPR151 ag: 5.8; FBW7 act: inactive; GPR151 confirm: inactive; GPR119 ag: inactive

Results for COc1ccc(/C=C/C(=O)c2ccc(N3CCOCC3)cc2)cc1O ?
MITF inh: inactive; TEAD-YAP inh: inactive; GPR151 ag: inactive; FBW7 act: inactive

What do the screens show for `O=C1N(Cc2ccc(F)cc2F)CCN1c1ccc2c(c1)OCO2`?
MITF inh: inactive; TEAD-YAP inh: inactive; GPR151 ag: 9.8; FBW7 act: inactive; GPR151 confirm: inactive; GPR119 ag: inactive

Results for COc1ccc(NC(=O)CCC(=O)Oc2ccc(C)cc2)cc1 ?
MITF inh: inactive; TEAD-YAP inh: inactive; GPR151 ag: 16.2; FBW7 act: inactive; GPR151 confirm: inactive; GPR119 ag: inactive

What do the screens show for `c1ccc(CCN2CCN(c3ccccc3)CC2)cc1`?
MITF inh: inactive; TEAD-YAP inh: inactive; GPR151 ag: 6.9; FBW7 act: inactive; GPR151 confirm: inactive; GPR119 ag: inactive

What do the screens show for `CCOc1ccc(NC(=O)CC2S/C(=N\N=C(/C)c3ccc(Cl)cc3)NC2=O)cc1` (centres undefined)?
MITF inh: inactive; TEAD-YAP inh: inactive; GPR151 ag: 6.7; FBW7 act: inactive; GPR151 confirm: inactive; GPR119 ag: inactive

What do the screens show for `COc1c(O)cc2c(c1O)[C@@H]1O[C@H](CO)[C@@H](O)[C@H](O)[C@H]1OC2=O`?
MITF inh: inactive; TEAD-YAP inh: inactive; GPR151 ag: inactive; FBW7 act: inactive

Results for O=C(NCc1ccc(Cl)cc1)C1C2C=CC3(CN(Cc4ccccc4)C(=O)C13)O2 (centres undefined) ?
MITF inh: inactive; TEAD-YAP inh: inactive; GPR151 ag: 5.1; FBW7 act: inactive; GPR151 confirm: inactive; GPR119 ag: inactive

Results for NNC(=O)c1n[nH]c2c1CCCC2 ?
MITF inh: inactive; TEAD-YAP inh: inactive; GPR151 ag: inactive; FBW7 act: inactive

How did CCc1c(C)nc2cc(-c3cccs3)nn2c1N1CCC(O)CC1 do in these assays?
MITF inh: inactive; TEAD-YAP inh: inactive; GPR151 ag: 6.2; FBW7 act: inactive; GPR151 confirm: inactive; GPR119 ag: inactive

How did CC(C)(O)C#Cc1ccc(C(=O)NC(Cc2c[nH]c3ccccc23)C(=O)O)cc1 (centres undefined) do in these assays?
MITF inh: inactive; TEAD-YAP inh: inactive; GPR151 ag: 12.4; FBW7 act: inactive; GPR151 confirm: inactive; GPR119 ag: inactive

Results for CCOC(=O)C1=C(C)N=c2s/c(=C\c3ccco3)c(=O)n2C1c1ccc(OCC)c(OCC)c1 (centres undefined) ?
MITF inh: inactive; TEAD-YAP inh: inactive; GPR151 ag: inactive; FBW7 act: inactive

What do the screens show for `COC(=O)c1ccc(CN(c2ccccn2)S(=O)(=O)c2ccccc2)cc1`?
MITF inh: inactive; TEAD-YAP inh: inactive; GPR151 ag: 7.3; FBW7 act: inactive; GPR151 confirm: inactive; GPR119 ag: inactive

How did COc1ccc(NC(=O)CCCN2C(=O)CCC2=O)c(OC)c1 do in these assays?
MITF inh: inactive; TEAD-YAP inh: inactive; GPR151 ag: 10; FBW7 act: inactive; GPR151 confirm: inactive; GPR119 ag: inactive

How did Oc1ccc2ncccc2c1C(Nc1ccccn1)c1ccco1 (centres undefined) do in these assays?
MITF inh: inactive; TEAD-YAP inh: inactive; GPR151 ag: 31; FBW7 act: inactive; GPR151 confirm: inactive; GPR119 ag: inactive

Results for C/C(=N\Nc1nc2ccccc2[nH]1)c1cccnc1 ?
MITF inh: inactive; TEAD-YAP inh: inactive; GPR151 ag: inactive; FBW7 act: inactive

How did CCCN1CC[C@H]2[C@H](CCC(=O)N2Cc2ccc(F)cc2)C1 do in these assays?
MITF inh: inactive; TEAD-YAP inh: inactive; GPR151 ag: inactive; FBW7 act: inactive

What do the screens show for `O=C(Nc1ccc([N+](=O)[O-])cc1Cl)c1cccn(OCc2ccc(F)cc2)c1=O`?
MITF inh: inactive; TEAD-YAP inh: inactive; GPR151 ag: inactive; FBW7 act: inactive

How did COc1ccc(OCC(=O)Nc2ccc3nn(-c4ccc(OC)cc4)nc3c2)cc1 do in these assays?
MITF inh: inactive; TEAD-YAP inh: inactive; GPR151 ag: inactive; FBW7 act: inactive

Results for O=C(Oc1ccc(-n2ccnc2)cc1)c1ccc2c(c1)S(=O)(=O)c1ccccc1C2=O ?
MITF inh: inactive; TEAD-YAP inh: inactive; GPR151 ag: inactive; FBW7 act: inactive

What do the screens show for `COc1ccc2nccnc2c1[N+](=O)[O-]`?
MITF inh: inactive; TEAD-YAP inh: inactive; GPR151 ag: 12.9; FBW7 act: inactive; GPR151 confirm: inactive; GPR119 ag: inactive

How did CCC(CC)NC(=O)COC(=O)c1cc(OC)c(OC)cc1[N+](=O)[O-] do in these assays?
MITF inh: inactive; TEAD-YAP inh: inactive; GPR151 ag: 5.0; FBW7 act: inactive; GPR151 confirm: inactive; GPR119 ag: inactive

How did O=C(NC1CCSC1=O)c1cccc(C(=O)NC2CCSC2=O)c1 (centres undefined) do in these assays?
MITF inh: inactive; TEAD-YAP inh: inactive; GPR151 ag: 5.3; FBW7 act: inactive; GPR151 confirm: inactive; GPR119 ag: inactive

How did COc1ccc(CN2CCc3nnc(CCNC(=O)COc4ccccc4)n3CC2)cc1 do in these assays?
MITF inh: inactive; TEAD-YAP inh: inactive; GPR151 ag: inactive; FBW7 act: inactive

How did CCn1c(O)c(C=NC2CCCC2)c(=O)[nH]c1=S do in these assays?
MITF inh: inactive; TEAD-YAP inh: inactive; GPR151 ag: 5.2; FBW7 act: inactive; GPR151 confirm: inactive; GPR119 ag: inactive

How did COCCCN1C(=O)C(=O)/C(=C(\O)c2ccc(C)cc2)C1c1ccc(F)cc1 (centres undefined) do in these assays?
MITF inh: inactive; TEAD-YAP inh: inactive; GPR151 ag: 7.6; FBW7 act: inactive; GPR151 confirm: inactive; GPR119 ag: inactive

Results for CCOc1ccccc1C1NC(=O)NC(C)=C1C(=O)OCc1ccc2c(c1)OCO2 (centres undefined) ?
MITF inh: inactive; TEAD-YAP inh: inactive; GPR151 ag: inactive; FBW7 act: inactive

What do the screens show for `C=CSc1sc(Cl)c(N2CCC3(CC2)OCCO3)c1[N+](=O)[O-]`?
MITF inh: inactive; TEAD-YAP inh: inactive; GPR151 ag: 5.2; FBW7 act: inactive; GPR151 confirm: inactive; GPR119 ag: inactive

What do the screens show for `COCCCn1c(-c2ccc(F)cc2)nc2c(c(=O)c3ccccc3n2C)c1=O`?
MITF inh: inactive; TEAD-YAP inh: inactive; GPR151 ag: 5.9; FBW7 act: inactive; GPR151 confirm: inactive; GPR119 ag: inactive
